Sm TGR block: inhibitors of Schistosoma mansoni thioredoxin glutathione reductase. Q962Y6. purified TGR, DTNB reduction, TNB absorbance 405 nm. Potency, µM (doses to about 114 µM), without a hit: at the highest dose activity change, negative = inhibition, actives largely listed as inhibitors. 360,000 tested, 3% active. AID 485364; note: potency is the fitted concentration of half-maximal effect; % is set by controls: 0 for no effect and ±100 for the full control effect; nearly all actives have a fitted effect of over 60% in size
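Kinetic colorimetric format: TGR-catalysed, NADPH-driven DTNB reduction monitored via TNB absorbance. Enzyme dispensed at 20 nM; compound exposure 15 min at room temperature before reaction start.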
Pf growth 96h: inhibits malaria parasite growth, 96 h; P. falciparum luciferase reporter growth, 96 h; Potency, µM (doses to about 28.7 µM), without a hit: at the highest dose activity change, negative = inhibition, hits mostly inhibitors; 320,000 tested, 6.9% active; AID 504834; note: potency is the fitted concentration of half-maximal effect; % is set by controls: 0 for no effect and ±100 for the full control effect
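Parasite growth measured via integrated firefly luciferase reporter in P. falciparum. Infected erythrocytes at 2% hematocrit, 0.05% parasitemia final were treated 96 hours at 37 C under 5% CO2, and luminescence was read.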
Pf growth 48h: P. falciparum growth inhibition at 48 hours (one generation); AID 504832; 310,000 tested, 5.9% active; Potency, µM (highest dose often 28.7 µM), without a hit: at the highest dose activity change, negative = inhibition, actives largely listed as inhibitors; P. falciparum luciferase growth in erythrocytes, 48 h; note: potency is the fitted concentration of half-maximal effect; % is set by controls: 0 for no effect and ±100 for the full control effect
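A one-generation exposure of luciferase-tagged malaria parasites in RPMI 1640/Albumax erythrocyte culture, 37 C and 5% CO2. Inhibition is inferred from decreased luminescence after adding detection reagent.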
HCV inhibitor: blocks hepatitis C virus | Huh7.5.1 HCVcc-Cre infection, luciferase reporter, 44 h | Potency, µM (series often up to 41.8 µM), for inactives: at the top dose activity change, negative = inhibition, most hits filed as inhibitors | 340,000 tested, 3.4% active; note: potency is the fitted concentration of half-maximal effect; % is set by controls: 0 for no effect and ±100 for the full control effect
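Cells seeded at 1,000/well and cultured 4 h, then compounds added followed by HCVcc-Cre virus (~0.5 moi). After 44 h further culture, luciferase substrate was added, plates held 15 min at room temperature, and luminescence read for 15 sec.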
SARS PLP yeast: inhibitors of SARS-CoV papain-like protease in yeast | AID 485353 | 330,000 tested, 0.19% active | S. cerevisiae expressing SARS-CoV PLpro, growth rescue | Potency, µM (series often up to 32.9 µM), without a hit: at the top dose activity, positive = growth rescue, usual class: activators; calls by dose curve; note: potency is the fitted concentration of half-maximal effect; 0% is about no effect; nearly all actives have a fitted effect of over 55% in size
HCMV antiviral: blocks human cytomegalovirus replication | HFF cells, HCMV-luciferase reporter, 72 h; active compounds read low | activity change, negative = inhibition, % at 57.5 µM | 410,000 tested, 4.5% active | AID 1259415; in the data active = activity change below about -60%; inconclusive = no clear call, values can overlap the other calls; inactive = above about -39%; note: % is set by controls: 0 for no effect and ±100 for the full control effect
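HFF cells seeded 16 h at 37C, treated with compounds, infected with luciferase-reporter HCMV at MOI 1 PFU/cell; luciferase read at 72 h post infection, normalized to buffer-only and Salinomycin controls.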
The depositor's hits bear a star; ? = inconclusive; . = not tested or not shown. Most compounds without a hit are left out; they make up all but 15% or so of the library. Unless noted, calls come from the whole dose curve; as a rule, active = well fitted curve in the direction sought with a large enough effect; inconclusive = small, poorly fitted or top-dose-only effect, or another doubt; inactive = no such curve, though single readings can be large; an effect the other way counts as inactive or inconclusive.

SMILES	Sm TGR block	Pf growth 96h	Pf growth 48h	HCV inhibitor	SARS PLP yeast	HCMV antiviral
Cc1ccc(Cn2nnc(C(=O)Nc3cc(C)ccc3C)c2N)cc1	-25%	26%	?	15%	10%	-11
COc1ccc(S[C@]2(c3nc(C)no3)CC(=O)N(S(=O)(=O)c3ccc(F)cc3)[C@@H]2c2ccc(OC)cc2)cc1	.	.	.	.	.	-18
Cc1ccc2[nH]c(=O)c(CN(Cc3nnnn3Cc3ccccc3)C3CCCC3)cc2c1	?	-20%	13µM*	?	-1%	-14
OC(CNC1CCCCC1)COCCOc1ccc(Br)cc1 (stereo not drawn)	10%	12µM*	10µM*	7.9µM*	0%	-5
COc1ccccc1S(=O)(=O)Cc1ccc(C(=O)NC(C)c2ccc3c(c2)OCCO3)o1 (stereo not drawn)	40µM*	26%	?	-17%	1%	-2
CC1CCC(NC(=O)c2ccc(CSc3nc4ccncc4n3Cc3ccc(F)cc3)cc2)CC1 (stereo not drawn)	3%	.	.	.	.	-93*
Cc1ccccc1NC(=O)Cn1nc(-c2ccccc2)nc(Cc2ccccc2)c1=O	-1%	.	.	.	.	55
Nc1c(C(O)(C(F)(F)F)C(F)(F)F)cc(C(O)(C(F)(F)F)C(F)(F)F)c2ccccc12	-23%	?	9.3µM*	?	-21%	.
O=C(Nc1ccc(Cl)cc1)N1CCC(c2nc(-c3ccccc3Cl)no2)CC1	-11%	.	1.9µM*	7.1µM*	-8%	-32
COC(=O)C1=C(N)Oc2cc(N(C)C)ccc2C1c1ccccc1OC (stereo not drawn)	2%	25%	?	6.3µM*	-4%	-11
Cc1ccc(Nc2nc(Cl)nc(N(C)C#N)n2)cc1	-2%	7.4µM*	18%	?	-6%	28
CCN1C(=O)[C@H]2[C@@H](c3ccc(-c4cccc(Cl)c4)cc3)N[C@@](CC(C)C)(C(=O)OC)[C@H]2C1=O	.	.	.	8%	-8%	27
O=C(NCCc1ccc(Cl)cc1)c1ccc(CSCc2cccc(Cl)c2)o1	2%	.	.	.	.	1
CCc1cccc(NC(=O)CCCn2c(=O)[nH]c3ccsc3c2=O)c1	-8%	2.9µM*	-7%	-1%	-2%	-7
CC(=O)OCC1OC(n2cc(F)c(=O)[nH]c2=O)C(OC(C)=O)C1OC(C)=O (stereo not drawn)	.	.	.	-8%	.	-17
CN(C)C(=O)COC(=O)c1ccccc1NC(=O)c1ccco1	-1%	20%	18%	-13%	0%	-19
S=C1NC(c2ccccc2)=CC(c2ccccc2)N1 (stereo not drawn)	3%	?	10µM*	-15%	21%	-32
Cc1ccc(-c2csc(N3CCC(NS(=O)(=O)c4ccc5c(c4)OCCO5)CC3)n2)cc1	10%	9.3µM*	?	10µM*	-5%	-85*
Cc1ccc(C)c(S(=O)(=O)N2CCN(C(=O)CCC(=O)c3cc(C)sc3C)CC2)c1	-2%	?	?	?	0%	-39
COc1ccc(S(=O)(=O)Nc2ccccc2C(F)(F)F)cc1	-3%	28%	15%	15%	-7%	28
CC1CCN(CCCNC(=O)c2cc3c(Cl)nc4ccccc4c3s2)CC1	0%	9%	?	13µM*	-2%	-91*
O=C(O)CCc1ccc(-c2ccccc2)n1-c1cccc(Br)c1	16µM*	.	.	.	.	25
CCc1ccc(OCCOCC(O)CN2CCN(Cc3ccc(Cl)cc3)CC2)cc1 (stereo not drawn)	7%	?	-17%	?	-32%	-29
O=C(CSc1nc2ccccc2n1CC(=O)N1CCCC1)Nc1nccs1	5%	2.6µM*	-2%	-8%	1%	20
CC(C)C[C@H](NC(=O)c1[nH]cnc1C(=O)N[C@@H](C)C(=O)OCc1ccccc1)C(=O)OC(C)(C)C	0%	0%	?	20%	-2%	13
SMILES	Sm TGR block	Pf growth 96h	Pf growth 48h	HCV inhibitor	SARS PLP yeast	HCMV antiviral
CC(C)c1cc(C(=O)Nc2cc(Br)ccc2O)no1	22%	.	?	-23%	-3%	9
C/C(CC(=O)Nc1ccc2c(c1)OCO2)=N\NC(=O)c1ccc(N)cc1	40µM*	8%	21%	14%	1%	98
Cc1ccc(NC(=O)N[C@H]2CC[C@@]34CCCN3C(=O)CCC[C@H]4[C@H]2C)cc1	.	.	.	.	.	-3
CC1(CCc2ccccc2)NC(=O)NC1=O (stereo not drawn)	.	.	.	27%	.	3
Cc1ccc(CNC(=O)C2CCN(C(=O)c3ccc(-n4ccc5ccccc54)s3)CC2)cc1	3%	.	.	.	.	-14
COc1ccccc1N(C)S(=O)(=O)c1ccc(C(=O)OC(C)C(=O)NCc2ccc3c(c2)OCO3)cc1 (stereo not drawn)	-1%	-14%	?	11µM*	0%	-25
Cc1ccc(CSc2nnc([C@@H]3CCCN3C(=O)OC(C)(C)C)o2)cc1	7%	?	?	22µM*	0%	-16
COC(=O)c1ccccc1NC(=O)Cn1nc2n(C)c3ccccc3n2c(=O)c1=O	-2%	4%	-7%	13%	-8%	.
COc1ccc(/C=N/n2cnnc2)cc1COc1ccccn1	-7%	2.1µM*	-3%	18%	3%	3
O=C(NCc1nc2ccccc2[nH]1)c1ccc(Cl)c(S(=O)(=O)N2CCCC2)c1	4%	24%	10µM*	0%	-1%	-30
CN(CC(=O)Nc1ccc(N2CCOCC2)cc1)CC(=O)Nc1ccc(Cl)cc1[N+](=O)[O-]	-9%	30%	-8%	-7%	-17%	7

Bioassay records (PubChem)
